From PubChem BioAssay AID651598 (Sanford-Burnham Center for Chemical Genomics, 2012)
Values joined by “and” are separate entries in the source; they are usually repeats but may differ in a detail not shown here. Equal values may be shown once.

What follows are compounds tested against Apelin receptor (Homo sapiens) (UniProt P35414) (assay: APJ beta-arrestin recruitment blockade alongside CXCR6 – cell-based, DiscoveRx, panel, CHO-K1, counter-screen for CXCR6 antagonist project, SAR follow-up (AID 651598)). Conditions: CHO-K1 PathHunter beta-arrestin luminescence, antagonist mode; run 2, at 80 µM (top of the series).
Sequence of Apelin receptor (Homo sapiens) (P35414 whole entry, looked up): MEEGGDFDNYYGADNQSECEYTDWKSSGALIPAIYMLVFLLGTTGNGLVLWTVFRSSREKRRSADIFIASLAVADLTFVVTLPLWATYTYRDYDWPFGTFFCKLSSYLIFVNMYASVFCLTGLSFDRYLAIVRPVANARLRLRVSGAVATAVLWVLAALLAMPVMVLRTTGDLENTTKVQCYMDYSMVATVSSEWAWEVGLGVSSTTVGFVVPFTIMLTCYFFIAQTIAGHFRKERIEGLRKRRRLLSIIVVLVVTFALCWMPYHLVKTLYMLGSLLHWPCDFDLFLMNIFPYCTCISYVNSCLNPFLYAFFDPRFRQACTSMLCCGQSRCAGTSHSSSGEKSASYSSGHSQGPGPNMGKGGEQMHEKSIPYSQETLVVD

**Q.** COc1cc(C(=O)NC2CC3CCCC(C2)N3CC(=O)Nc2ccccc2)cc(OC)c1OC (stereo not drawn) was tested. Which inhibition did it give?
**A.** Its inhibition is 11.6% and 7.3% and -8.97%.

**Q.** How did the inhibition turn out when COc1cc(C(=O)NC2CCN(CC(=O)Nc3ccccc3)CC2)cc(OC)c1OC was run?
**A.** Its inhibition is 4.86%.

**Q.** COc1cc(C(=O)NC2CC3CCC(C2)N3CC(=O)Nc2ccccc2)cc(OC)c1OC (stereo not drawn) was tested. Which inhibition did it give?
**A.** Its inhibition is -3.64% and 3.22%.
